Data taken from PubChem BioAssay (Tox21).
Results filed as inconclusive are left out. Activity calls are given as the source filed them. Unless noted, the call rests on the fitted dose curve; in most records, active means well fitted curve in the direction sought with a large enough effect in the repeat runs; inconclusive means weak or mixed curves; inactive means no such curve, though single readings can be large; an effect the other way counts as inactive or inconclusive.

Legend:
[1] = qHTS assay to identify small molecule agonists of the RXR signaling pathway - cell viability counter screen (AID 1159529);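 further: HEK 293T cells carrying an RXR-alpha UAS beta-lactamase reporter; nearly all actives have a fitted effect of over 50% in size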
Procedure, shortened: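 Counter screen: CellTiter-Glo luminescence. Cells: RXR-alpha-UAS-bla HEK 293T. Medium: 2% charcoal-stripped FBS. Treatment: 16 h, 37 C. Reagent incubation: 30 min, RT.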

[2] = qHTS assay to identify small molecule antagonists of the retinoid acid receptor (RAR) signaling pathway - cell viability counter screen (AID 1159551); further: nearly all actives have a fitted effect of over 35% in size
Procedure, shortened: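 ATP-based viability, C3RL4 cells, 6 h at 37 C with 1 uM final retinol co-added after compound; luminescence read 30 min post CellTiter-Glo, RT.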

[3] = qHTS assay to identify small molecule antagonists of the retinoic acid receptor (RAR) signaling pathway (AID 1159552; further: nearly all actives have a fitted effect of over 50% in size)
Procedure, shortened: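 Antagonism of retinol-induced RARE reporter activity was measured in C3RL4 cells. Exposure to compounds and 1 uM final retinol lasted 6 hr at 37 C, with luminescence as endpoint.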

[4] = qHTS assay to identify small molecule agonists of the retinoic acid receptor (RAR) signaling pathway (AID 1159553); settings: C3RL4 RARE luciferase reporter, agonist, 6 h; activation: at 73.3 µM (top of the series)
Procedure, shortened: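 Quantitative high-throughput format: the Tox21 10K library was tested on C3RL4 RARE-luciferase cells for 6 hr at 37 C and 5% CO2, with luminescence measured after a 30 min room-temperature reagent step.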

[5] = qHTS assay to identify small molecule antagonists of the estrogen related receptor (ERR) signaling pathway from Tox21 library - cell viability counter screen (AID 1224834); further: nearly all actives have a fitted effect of over 30% in size
Procedure, shortened: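 Compounds in DMSO were pinned onto ERR cells that had been incubated for 6 h, and the plates were held at 37 C for 17.5 h. CellTiter-Fluor reagent was then added and fluorescence was measured after 30 min.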

[6] = target: Luciferin 4-monooxygenase (Photinus pyralis) (UniProt P08659); test: qHTS assay to identify small molecule inhibitors of firefly luciferase (AID 1224835); further: nearly all actives have a fitted effect of over 25% in size
Luciferin 4-monooxygenase (Photinus pyralis), sequence (P08659 whole entry, looked up): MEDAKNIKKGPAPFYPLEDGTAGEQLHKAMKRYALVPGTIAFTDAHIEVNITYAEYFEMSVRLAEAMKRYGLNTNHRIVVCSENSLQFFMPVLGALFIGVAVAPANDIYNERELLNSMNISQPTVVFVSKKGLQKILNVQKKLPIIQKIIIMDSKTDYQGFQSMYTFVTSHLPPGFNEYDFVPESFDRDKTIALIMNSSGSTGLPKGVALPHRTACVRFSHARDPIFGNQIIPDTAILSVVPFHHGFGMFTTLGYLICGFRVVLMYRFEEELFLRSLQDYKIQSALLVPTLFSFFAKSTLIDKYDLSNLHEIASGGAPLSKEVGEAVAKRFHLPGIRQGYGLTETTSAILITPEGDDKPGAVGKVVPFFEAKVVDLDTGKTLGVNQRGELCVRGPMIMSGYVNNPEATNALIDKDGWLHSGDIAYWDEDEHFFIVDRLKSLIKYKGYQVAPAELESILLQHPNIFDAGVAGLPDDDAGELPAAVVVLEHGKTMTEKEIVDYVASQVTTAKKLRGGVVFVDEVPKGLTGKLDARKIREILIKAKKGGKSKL
Procedure, shortened: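 Inhibition of purified Photinus luciferase is measured by luminescence. Substrate levels (D-luciferin, ATP) sit at their KM values. Each compound is tested in a concentration series.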

[7] = qHTS assay to identify small molecule agonists of the constitutive androstane receptor (CAR) signaling pathway - cell viability counter screen (AID 1224836); further: nearly all actives have a fitted effect of over 45% in size
Procedure, shortened: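 Double-stable HepG2 hepatoma cells (hCAR plus CYP2B6-2.2kb) are treated for 23 h at 37 C with test compounds in 15-point concentration series. PK11195 at 0.75 uM final is co-added. Cell viability is quantified by CellTiter-Fluor.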

[8] = qHTS assay to identify small molecule antagonists of the constitutive androstane receptor (CAR) signaling pathway - cell viability counter screen (AID 1224837); further: nearly all actives have a fitted effect of over 45% in size
Procedure, shortened: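 Cells are seeded, rested 4 hr at 37 C/5% CO2, dosed with compound (15-point series) and 50 nM CITCO, incubated a further 23 hr, and then CellTiter-Fluor reagent is added before fluorescence is read. The line is HepG2 with stable hCAR and CYP2B6-2.2kb.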

[9] = qHTS assay to identify small molecule antagonists of the estrogen related receptor signaling pathway with the pleiotropic PPARgamma coactivator (PGC) from Tox21 10K library - cell viability counter screen (AID 1224840; active means well fitted cell-killing curve with a large enough effect in the repeat runs, not every such curve was filed as active; further: nearly all actives have a fitted effect of over 40% in size)
Procedure, shortened: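 Cell viability is measured by CellTiter-Fluor fluorescence in PGC/ERR cells that receive compounds after a 6-hour attachment period and are then incubated 17.5 hours at 37 C.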

[10] = target: Thyrotropin receptor (Homo sapiens) (UniProt P16473); test: qHTS assay to identify small molecule agonists of the thyroid stimulating hormone receptor (TSHR) signaling pathway (AID 1224843; calls by dose curve; further: nearly all actives have a fitted effect of over 45% in size)
Thyrotropin receptor (Homo sapiens), sequence (P16473 whole entry, looked up): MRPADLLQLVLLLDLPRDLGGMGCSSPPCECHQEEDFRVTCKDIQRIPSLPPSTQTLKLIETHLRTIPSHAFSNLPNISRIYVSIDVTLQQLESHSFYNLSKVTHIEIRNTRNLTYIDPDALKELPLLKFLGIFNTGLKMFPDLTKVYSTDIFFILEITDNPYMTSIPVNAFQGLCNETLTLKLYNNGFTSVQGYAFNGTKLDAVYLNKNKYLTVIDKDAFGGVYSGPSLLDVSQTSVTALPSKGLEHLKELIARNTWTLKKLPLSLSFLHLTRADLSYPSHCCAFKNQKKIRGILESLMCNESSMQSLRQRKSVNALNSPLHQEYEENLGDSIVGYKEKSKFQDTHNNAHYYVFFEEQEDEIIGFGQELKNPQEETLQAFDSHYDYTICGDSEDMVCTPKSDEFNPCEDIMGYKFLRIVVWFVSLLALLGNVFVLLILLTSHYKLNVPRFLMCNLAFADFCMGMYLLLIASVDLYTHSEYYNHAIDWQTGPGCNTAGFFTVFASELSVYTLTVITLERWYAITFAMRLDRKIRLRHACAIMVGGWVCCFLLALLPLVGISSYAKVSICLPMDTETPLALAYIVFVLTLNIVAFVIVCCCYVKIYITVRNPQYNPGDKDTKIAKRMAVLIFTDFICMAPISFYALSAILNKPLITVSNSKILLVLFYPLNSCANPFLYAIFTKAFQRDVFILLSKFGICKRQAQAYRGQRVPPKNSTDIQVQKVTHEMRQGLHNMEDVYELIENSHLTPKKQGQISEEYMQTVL
Procedure, shortened: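 Agonist activity read as cAMP rise via d2/cryptate HTRF competition, 1 h room-temperature detection, in HEK293 cells expressing TSHR. Fifteen-point titrations, each run in triplicate, with a 30 min room-temperature incubation beforehand.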

[11] = qHTS assay to identify small molecule agonists of the hypoxia (HIF-1) signaling pathway - cell viability counter screen (AID 1224844; calls by dose curve; further: nearly all actives have a fitted effect of over 50% in size)
Procedure, shortened: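 Viability counter screen: HRE-bla ME-180 cells plated 5 hrs before compound addition, treated 17 hrs at 37C and 5% CO2, then CellTiter-Glo added after the FRET reporter read; luminescence after 30 min.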

[12] = qHTS assay to identify small molecule agonists of H2AX (AID 1224845; active means well fitted activation curve with a large enough effect in the signal ratio in the repeat runs, not every such curve was filed as active; the % refers to the signal ratio)
Procedure, shortened: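 Phospho-H2AX Ser139 measured by HTRF (ex 320 nm; em 665 and 620 nm) after 24 hr antibody incubation. Compounds, 15 concentrations, 0.76% DMSO, were applied to CHO-K1 cells for 3hr at 37C before lysis.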

[13] = qHTS assay to identify small molecule agonists of the hypoxia (HIF-1) signaling pathway (AID 1224846; active means well fitted activation curve with a large enough effect in the signal ratio in the repeat runs, not every such curve was filed as active; the % refers to the signal ratio)
Procedure, shortened: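 Agonist mode reporter screen. ME-180 cells stably expressing bla under HRE control received test compounds in DMSO for 17 hrs (37C, 5% CO2), and beta-lactamase activity was then detected with the CCF4-AM FRET substrate.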

[14] = qHTS assay to identify small molecule agonists of H2AX - cell viability counter screen (AID 1224847; calls by dose curve;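 further: wild-type CHO-K1 cells; top concentration of the series differs between compounds; nearly all actives have a fitted effect of over 30% in size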)
Procedure, shortened: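 For this counter screen, overnight-attached CHO-K1 cells received test compounds (15 concentrations, 0.76% DMSO final); 3 hr later at 37C, CellTiter-Glo reagent was added and luminescence recorded after 30 min at room temperature.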

[15] = qHTS assay to identify small molecule antagonists of the estrogen related receptor signaling pathway with the pleiotropic PPARgamma coactivator (PGC) from Tox21 10K library (AID 1224841; call rule not given here; further: actives are mostly falling curves and most rising ones were filed inactive; nearly all actives have a fitted effect of over 50% in size)
Procedure, shortened: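 Cells stably carrying the PGC/ERR reporter, seeded at 2,000 per well, received pin-transferred compounds 6 h post-plating. Exposure lasted 18 h at 37 C. Signal: One-Glo luminescence.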

[16] = qHTS assay to identify small molecule agonists of the estrogen related receptor signaling pathway with the pleiotropic PPARgamma coactivator (PGC) from Tox21 10K library (AID 1224842); further: nearly all actives have a fitted effect of over 15% in size
Procedure, shortened: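 Luminescence from One-Glo (30 min, room temperature) measured after PGC/ERR cells had 18 h at 37 C with pinned compound (23 nL in DMSO). Cells had been seeded at 2,000 per well and pre-incubated 6 h.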

[17] = qHTS assay to identify small molecule antagonists of the estrogen related receptor (ERR) signaling pathway from Tox21 library (AID 1224848); further: nearly all actives have a fitted effect of over 50% in size
Procedure, shortened: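 Luciferase luminescence (ONE-Glo, 30 min room temperature) was the read-out. Cells of the NTP-supplied ERR line, 2,000 per well, were given 6 h at 37 C before compound addition in DMSO and 18 h exposure at 37 C.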

[18] = qHTS assay to identify small molecule agonists of the estrogen related receptor (ERR) signaling pathway from Tox21 library (AID 1224849; calls by dose curve; further: nearly all actives have a fitted effect of over 15% in size)
Procedure, shortened: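 Quantitative HTS in agonist format: NTP ERR cell line, compounds transferred in DMSO after 6 h plating, 18 h incubation at 37 C, ONE-Glo luminescence endpoint.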

Measured: Potency

NC(Cc1c[nH]c2ccccc12)C(=O)O (stereo not given)
not listed: [15] | [16] | [17] | [18]
inactive: all other assays above

COC(OC)C(C)c1ccccc1 (stereo not given)
not listed: [13] | [15] | [16] | [17] | [18]
inactive: all other assays above

O=C1OC(=O)c2ccccc21
not listed: [10] | [15] | [16] | [17] | [18]
inactive: all other assays above

CCCCC/C=C/CC(=O)OC
not listed: [15] | [16] | [17] | [18]
inactive: all other assays above

CCCOCCOCCOCCO
not listed: [10] | [13]
inactive: all other assays above

Cc1nc([N+](=O)[O-])cn1-c1ccc([N+](=O)[O-])cc1
not listed: [10] | [15] | [16] | [17] | [18]
inactive: all other assays above

CCCCC(C)C(=O)O (stereo not given)
not listed: [10]
inactive: all other assays above

O=c1cc(O)c(Cl)c[nH]1
not listed: [15] | [16] | [17] | [18]
inactive: all other assays above

Nc1nc(=O)n([C@@H]2O[C@H](CO)[C@@H](O)[C@@H]2F)cc1I
not listed: [11] | [12] | [15] | [16] | [17] | [18]
inactive: all other assays above

Cc1ccccc1C
not listed: [10]
inactive: all other assays above

O=[Si]=O
not listed: [10] | [14]
inactive: all other assays above

CC(=O)Nc1ccc(C)cc1
not listed: [10] | [11]
inactive: all other assays above

CO/N=C(/C(=O)N[C@@H]1C(=O)N2C(C(=O)O)=C(Cn3nnc(C)n3)CS[C@H]12)c1csc(N)n1
not listed: [10] | [13] | [14] | [15] | [16] | [17] | [18]
inactive: all other assays above

O=P(O)(O)OCC(O)CO (stereo not given)
not listed: [10] | [12] | [14]
inactive: all other assays above

Cc1cccc(Nc2ccncc2S(=O)(=O)NC(=O)NC(C)C)c1
not listed: [10] | [12] | [14]
inactive: all other assays above

CCCCCN(CCCOC)C(=O)C(CCC(=O)O)NC(=O)c1ccc(Cl)c(Cl)c1 (stereo not given)
not listed: [10]
inactive: all other assays above

Nc1ccc(S(=O)(=O)NC(=O)c2ccccc2)cc1
not listed: [12] | [13] | [15] | [16] | [17] | [18]
inactive: all other assays above
